Bioassay records from PubChem BioAssay.
hgDAF-12 ag – H. glycines DAF-12 receptor agonists, primary screen, cell-based, luminescence, HEK293, GAL4 fusion, UAS-luciferase | AID 687014, 2013 | activation, % at 6.8 µM | actives 1.8% (n = 370,000) | HEK293 GAL4-hgDAF12 UAS-luciferase reporter, agonist luminescence; normalized to butyrate control | Nuclear hormone receptor DAF-12 (Heterodera glycines), GAL4 fusion;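 active means activation above a cutoff set at the mean of all screened compounds plus 3 SD, cut at about 10% in these data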;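 further: 0% = DMSO wells and 100% = sodium butyrate wells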
SMARCA2 act – SMARCA2 (BRM) function activators, primary screen, cell-based, luminescence, high throughput; activation, % at 9.1 µM; AID 652017, 2013; MG213 cells, MMTV-luciferase reporter, dexamethasone, overnight; actives 1% (n = 370,000); in the data active means activation above about 7.8%;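 further: 0% = vehicle wells and 100% = reference activator wells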
ssDAF12 agonist – S. stercoralis DAF-12 nuclear receptor activators, primary screen, cell-based, luminescence, HEK293, GRIP1 co-expression, lit1-tk-luc; actives 1% (n = 370,000); HEK293 ssDAF-12/GRIP1 lit1-tk-luc reporter; % of 3 µM dafachronic acid response; activation, % at 6.8 µM; Nuclear hormone receptor DAF-12 (Strongyloides stercoralis); AID 652126, 2013;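 active means activation above the mean over all tested compounds plus 3 SD, cut at about 0.9% in these data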;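 further: 0% = DMSO-only wells and 100% = 3 µM delta7-dafachronic acid wells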
hcDAF12 agonist – H. contortus DAF-12 nuclear receptor activators, primary screen, cell-based, luminescence, HEK293, lit1-tk-luc reporter; HEK293 hcDAF-12 lit1-tk-luc reporter; 0% DMSO, 100% Δ7-dafachronic acid; activation, % at 6.8 µM; actives 1.4% (n = 370,000);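 active means activation above the mean of all tested compounds plus 3 SD, cut at about 5.5% in these data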;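 further: 100% = response to 3 µM Δ7-dafachronic acid high control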
DAX1 StAR inh – DAX1 (NR0B1) inhibitors on StAR promoter, primary screen, cell-based, luminescence, SF-1 (NR5A1), full-length DAX-1; HEK293T StAR-luciferase reporter, SF-1/DAX-1 repression relief; inhibition, % at 6.8 µM; actives 1.1% (n = 370,000); AID 652010, 2013;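 active means inhibition above the mean over all tested compounds plus 3 SD, cut at about 3.6% in these data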;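 further: 0% = DAX-1 cells with DMSO and 100% = cells lacking DAX-1 with DMSO; higher inhibition means more luminescence from relief of DAX-1 repression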
LXRb hcDAF ctr – LXR agonists, Gal4 luciferase reporter, confirmation, counter-screen for hcDAF-12 agonist project, cell-based, luminescence, HEK293, H. contortus campaign | shares compounds with hcDAF12 agonist | HEK293 Gal4-LXR tk-luc reporter, 24 h; normalized: DMSO 0%, positive control 100% | activation, % at 6.8 µM | 3,400 tested, under 10 active;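 active means mean percent activation of the reporter above a cutoff set as the average over tested compounds plus their standard deviation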
Target sequence (P55055 whole entry, looked up, the tested form may be a part): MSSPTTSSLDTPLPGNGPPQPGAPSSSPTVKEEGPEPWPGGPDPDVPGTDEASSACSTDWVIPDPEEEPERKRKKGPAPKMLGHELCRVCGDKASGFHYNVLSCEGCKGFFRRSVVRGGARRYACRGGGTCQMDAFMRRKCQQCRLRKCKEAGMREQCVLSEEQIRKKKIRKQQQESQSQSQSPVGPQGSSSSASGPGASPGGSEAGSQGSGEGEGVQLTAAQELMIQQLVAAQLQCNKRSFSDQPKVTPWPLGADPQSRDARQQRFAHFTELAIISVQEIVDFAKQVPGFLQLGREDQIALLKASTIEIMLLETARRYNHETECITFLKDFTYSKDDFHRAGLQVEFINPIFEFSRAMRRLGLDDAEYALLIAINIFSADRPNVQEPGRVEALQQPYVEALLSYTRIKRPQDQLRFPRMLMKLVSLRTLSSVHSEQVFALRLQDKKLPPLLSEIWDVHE
hcDAF12 conf – H. contortus DAF-12 receptor agonists, confirmation, cell-based, luminescence, HEK293, lit1-tk-luc, triplicate. shares compounds with hcDAF12 agonist. actives 61% (n = 3,400). AID 743032, 2013. activation, % at 6.8 µM. HEK293 hcDAF-12 lit1-tk-luc reporter; % of Δ7-dafachronic acid response;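 active means mean activation across triplicate tests above the threshold derived from the earlier primary screen, cut at about 5.5% in these data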;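 further: 0% = DMSO only wells and 100% = 3 µM Δ7-dafachronic acid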
hgDAF12 ag – H. glycines DAF-12 receptor agonists, confirmation, cell-based, luminescence, HEK293, GAL4-LBD fusion; shares compounds with hgDAF-12 ag; HEK293 GAL4-hgDAF12 luciferase reporter, agonist mode; percent of butyrate response; activation, % at 6.8 µM; actives 80% (n = 3,300); AID 743050, 2013;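 active means mean activation over triplicate wells above the hit cutoff derived from the earlier primary screen, cut at about 11% in these data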;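 further: 0% = DMSO low control and 100% = 2 mM sodium butyrate high control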
LXRb DAF12 ctr – LXR agonists, Gal4 luciferase reporter, confirmation, counter-screen for hgDAF-12 agonist project, cell-based, luminescence, HEK293, H. glycines campaign | shares compounds with hgDAF-12 ag | 24 h | activation, % at 6.8 µM | 3,300 tested, under 10 active;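 active means mean activation of the triplicate above a set limit carried over from the primary screen, none filed active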
* = called active by the depositor; · = no result shown. In the library only some 4.2% were active in any assay of this set; here they are far more common.

SMILES | hgDAF-12 ag | SMARCA2 act | ssDAF12 agonist | hcDAF12 agonist | DAX1 StAR inh | LXRb hcDAF ctr | hcDAF12 conf | others
CC(=O)OC1CC(OC2C(O)CC(OC3C(O)CC(OC4CCC5(C)C(CCC6C5CCC5(C)C(C7=CC(=O)OC7)CCC65O)C4)OC3C)OC2C)OC(C)C1OC1OC(CO)C(O)C(O)C1O (stereo unspecified) | -15 | -11 | -3 | -4 | -10 | · | ·
CC12CC[C@H]3[C@@H](CCC4(O)C[C@H](O)CCC34/C=N/NC(=O)c3ccccc3O)C1(O)CCC2C1=CC(=O)OC1 (stereo partly specified) | -3 | 0 | 1 | 17* | 1 | 0 | 6.8*
Cc1cc(/C=C2\C(=O)NC(=O)N(c3ccc(Br)cc3)C2=O)c(C)n1C | -1 | 1 | -1 | 7.1* | 0 | 0 | -1
COc1ccccc1CCNCc1cc2c(cc1[N+](=O)[O-])OCO2 | 1 | 0 | 0.9* | 8.4* | 0 | 0 | -1
CC[C@H](C)[C@@H]1OC(=O)[C@H](C(C)C)N(C)C(=O)[C@H](C(C)C)NC(=O)[C@@H](C)[C@@H](CCCC#CBr)OC(=O)[C@H](C(C)C)N(C)C(=O)C2CCCN2C1=O (stereo partly specified) | -3 | · | -2 | -2 | · | · | ·
O=C1NCN(c2ccccc2)C12CCN(C(c1cccs1)c1nnnn1Cc1ccccc1)CC2 (stereo unspecified) | -2 | -2 | -1 | 0 | -2 | · | ·
Cc1cc(N=Nc2ccccc2C)ccc1N | 15* | 4 | 0 | 4 | 2 | · | · | hgDAF12 ag=13*;LXRb DAF12 ctr=1
Clc1ccc2sc(C3CCNCC3)nc2c1 | 16* | 4 | 0 | 2 | 1 | · | · | hgDAF12 ag=8;LXRb DAF12 ctr=0
CN1CCCN(C(=O)COc2ccc(Br)cc2)CC1 | 2 | -1 | 0 | 1 | 0 | · | ·
C[C@@H]1CN([C@H](C)CO)C(=O)CCCn2nncc2CO[C@@H]1CN(C)C(=O)Oc1ccc2ccccc2c1 | -1 | -1 | -1 | 1 | -1 | · | ·
Cc1ccc(-c2nc(N3CCOCC3)s[n+]2-c2ccccc2)cc1 | 15* | 5 | 1.5* | 12* | 4.0* | 1 | 5 | hgDAF12 ag=8;LXRb DAF12 ctr=1
COc1ccc(CNCCc2ccccc2F)c(OC)c1C | -2 | -2 | -1 | -2 | 0 | · | ·
CC1(C)CN=C(NCc2ccccc2)S1 | 0 | 5 | -1 | -1 | 0 | · | ·
O=C(c1cc2c(s1)-c1ccccc1OC2)N1CCC2(CC1)OCCO2 | 14* | 4 | 0 | 3 | 0 | · | · | hgDAF12 ag=19*;LXRb DAF12 ctr=1
O=C(NC(Cc1ccccc1)P(=O)(O)Oc1ccccc1)OCc1ccccc1 (stereo unspecified) | -3 | 0 | -1 | -1 | 0 | · | ·
Cc1ccc(OCCOc2cccc(C=C3C(=O)NC(=O)NC3=O)c2)cc1 | 12* | 3 | 1.1* | 6.6* | 3 | 1 | 7.3*
S=C=Nc1cccc(C2(N3CCCCC3)CCCCC2)c1 | 0 | 11* | -1 | -1 | 0 | · | ·
CC1CN(CC(=O)c2ccccc2Cl)CC(C)O1 (stereo unspecified) | 4 | 5 | -1 | 1 | 0 | · | ·
CC(=Nc1ccccc1N)c1c(O)n(C)c(=O)n(C)c1=O | 8 | 3 | 1 | 6.6* | 0 | 0 | 1
NC(Cc1nc2ccccc2[nH]1)c1ccc(Cl)cc1 (stereo unspecified) | 14* | 7 | 1 | 5 | 3 | · | · | hgDAF12 ag=15*;LXRb DAF12 ctr=0
CC(C)NC1(c2ccccc2)CCCCC1 | 0 | 2 | -2 | 1 | 1 | · | ·
Cc1ccc(-c2nc3ccc(Cl)cc3n2OC(=O)N(C)C)cc1 | 14* | 3 | 0 | 5 | 2 | · | · | hgDAF12 ag=12*;LXRb DAF12 ctr=1
CN=C1CN=C(c2ccc[nH]2)c2cc(Cl)ccc2N1 | -1 | · | -1 | -1 | · | · | ·
CCCCCN1C(=O)c2ccccc2[C@@]2(C(=O)OCC)Cc3cc(OC)ccc3[C@@H]12 | -2 | -6 | -1 | -3 | 0 | · | ·
CCn1c(=O)cc(OCC(=O)N2CCC3(CC2)OCCO3)c2ccccc21 | 0 | 3 | -1 | 1 | 1 | · | ·
SMILES | hgDAF-12 ag | SMARCA2 act | ssDAF12 agonist | hcDAF12 agonist | DAX1 StAR inh | LXRb hcDAF ctr | hcDAF12 conf | others
NC(Cc1ccccc1)[P+](=O)O (stereo unspecified) | -1 | 1 | -1 | -1 | -1 | · | ·
COc1ccc(-n2nc(C(=O)NCC(=O)N3CCC4(CC3)OCCO4)c3ccccc3c2=O)cc1Cl | 14* | 1 | 1 | 6.6* | 1 | 0 | 4 | hgDAF12 ag=12*;LXRb DAF12 ctr=0
CC(C)C[C@@H]1COc2cc(N3CCN(C)CC3)ccc2S(=O)(=O)N1 | 1 | 4 | -1 | 0 | 1 | · | ·
CC1CC(OP(O)(=S)c2ccc(N(C)C)cc2NC(=O)c2cccs2)CC(C)(C)C1 (stereo unspecified) | 11* | -1 | 0 | 8.8* | 2 | 0 | 4
CCOC(=O)c1c(C)[nH]c(C(=O)C(Cc2ccccc2)N(C)C)c1C (stereo unspecified) | 3 | 3 | -1 | -2 | -1 | · | ·
Nc1cc(C(=O)Nc2ccccc2F)ccc1N1CC2CC(C1)c1cccc(=O)n1C2 (stereo unspecified) | 3 | -2 | -1 | 7.0* | 1 | 0 | 0
COc1ccccc1/C=N/N=C(/N)N[N+](=O)[O-] | 16* | 5 | -2 | 0 | 0 | · | · | hgDAF12 ag=1;LXRb DAF12 ctr=0
CCCCCn1c(N)c(C(=O)NCc2cccs2)c2nc3ccccc3nc21 | -1 | -2 | -1 | 0 | -1 | · | ·
